Results: PubChem BioAssay (Tox21)
Where “and” joins values, the source holds several entries; their conditions need not be identical. Equal entries are not always repeated. Results filed as inconclusive are left out. Entries that show only a call come without a potency. More than one record can exist for a structure, and the calls need not agree. Calls of active or inactive are those of the source. The call rests on the fitted dose curve; in most records, active means well fitted inhibition curve with a large enough effect in the repeat runs; inconclusive means weak or mixed curves, or effect the other way; inactive means no such curve, though single readings can be large or run the other way.

Molecular target: Nuclear receptor ROR-gamma (Homo sapiens) (UniProt P51449)
Experiment: qHTS assay to identify small molecule antagonists of the retinoid-related orphan receptor gamma (ROR-gamma) signaling pathway (AID 1159521; further: nearly all actives have a fitted effect of over 50% in size; on activity change, negative = inhibition: top concentration of the series differs between compounds)
Conditions: Tet-on RORgamma CHO cells, RORE-luciferase, 16 h; series mostly up to 92.4 µM
Source text: U.S. Tox21 Program National Center for Advancing Translational Sciences [NCATS] NIH Chemical Genomics Center [NCGC] U.S. Environmental Protection Agency [EPA] National Institutes of Environmental Health Sciences [NIEHS] National Toxicology Program [NTP] U.S. Food and Drug Administration [FDA] Tox21 Assay Overview: Nuclear steroid hormone receptors are involved in many biological processes including inflammatory responses, cell proliferation, and apoptosis. Environmental factors or compounds disrupting these nuclear receptor pathways and gene expression may promote susceptibility to immunotoxicants and autoimmune diseases. One important group of these expression factors are the retinoid-related orphan receptors. To assess compounds that may interfere with the retinoid-related orphan receptor gamma (ROR-gamma) transcription factor, a cell-based luciferase assay was used. The CHO cell-based assay utilizes a TET-inducible ROR expression factor and ROR response element-LUC reporter gene. Reporter gene activity was induced using Doxycycline Hyclate and measured after 16 hr incubation. Tet-on ROR gamma CHO cells were used to screen against the Tox21 10K compound library for ROR gamma antagonists by quantification of decreased reporter gene activity in terms of decreased luminescence.
Tox21 Assay Protocol Summary: Tet-on ROR gamma CHO cells were dispensed at 1,000 cells in 4 uL of culture medium per well into white wall/solid bottom 1536-well plates using a Multidrop Combi (Thermo Scientific, Waltham, MA) dispenser. Following incubation at 37 C and 5% CO2 for 4 hr, 23 nL of compounds dissolved in DMSO, positive controls or DMSO only were transferred by a Pintool station (Kalypsys, San Diego, CA) and after 2 hr incubation at 37 C, one ul of 1 uM (final concentration) of Doxycycline Hyclate was added to all the wells by using a Flying Reagent Dispenser (FRD) (Aurora Discovery, San Diego, CA). After 16 hr incubation at 37 C and 5% CO2, 5 uL of ONE-Glo reagent (Promega Corporation, Madison, WI) was added to each assay plate using FRD. After 30 min incubation at room temperature, luminescence was quantified on a ViewLux plate reader (Perkin Elmer, Waltham, MA).
Potency means the concentration at half of the fitted maximal effect.

Compound | Potency | activity change, negative = inhibition
ClC1=C(Cl)[C@]2(Cl)[C@@H]3[C@@H](Cl)[C@@H](Cl)C[C@@H]3[C@@]1(Cl)C2(Cl)Cl | inactive | 
Nc1c(Oc2ccccc2)cc(O)c2c1C(=O)c1ccccc1C2=O | inactive | 
CC1(C)CN=C(NN=C(/C=C/c2ccc(C(F)(F)F)cc2)/C=C/c2ccc(C(F)(F)F)cc2)NC1 | 12.2 µM (active) | 
NNC(=O)c1ccccc1 | inactive | 
[CH3][Hg][Cl] | 3.05 µM (active) | 
CC(=O)c1cc(C(C)(C)C)cc2c1CCC2(C)C | inactive | 
O=C1c2ccccc2C(=O)C1C(=O)C(c1ccccc1)c1ccc(Cl)cc1 (stereo not given) | 5.45 µM (active) | 
CCOC(=O)c1ccccc1S(=O)(=O)NC(=O)Nc1nc(Cl)cc(OC)n1 | inactive | 
CC(C)(C)c1ccc(CSc2cnn(C(C)(C)C)c(=O)c2Cl)cc1 | 0.154 µM (active) | 
CCCCCCCCCCCCCCCCCCn1cc[n+](C)c1 | 3.05 µM (active) | 
COP(N)(=S)OC | inactive | 
CCN(CC)c1c([N+](=O)[O-])cc(C(F)(F)F)c(N)c1[N+](=O)[O-] | 27.3 µM (active) | 
N#CCCO | inactive | 
CC(C)CC(C)(c1ccc(O)cc1)c1ccc(O)cc1 | 43.4 µM (active) and 48.6 µM (active) | 
N#Cc1c(-c2ccc(Cl)cc2)[nH]c(C(F)(F)F)c1Br | 0.137 µM (active) | 
CC(=O)Nc1ccc2c(c1)Cc1ccccc1-2 | inactive | 
Clc1ccc(C(c2ccc(Cl)cc2)C(Cl)(Cl)Cl)cc1 | 61.6 µM (active) | 
O=C1C=CC(=O)c2ccccc21 | 1.54 µM (active) | 
CN(C)CCc1c[nH]c2ccc(O)cc12 | inactive | 
ClC1=C(Cl)C2(Cl)C3C(Cl)C=CC3C1(Cl)C2(Cl)Cl (stereo not given) | 61.4 µM (active) and inactive | 

Compound | Potency | activity change, negative = inhibition
O=C(CBr)c1ccc(O)cc1 | 48.6 µM (active) | 
Clc1ccc(CO/N=C(\Cn2ccnc2)c2ccc(Cl)cc2Cl)c(Cl)c1 | 26.6 µM (active) | 
C=CCOC(N)=O | inactive | 
O=C(CCl)C(Cl)Cl | 6.17 µM (active) | 
C[As+](C)(C)CC(=O)[O-] | inactive | 
Brc1c(Br)c(Br)c(Oc2c(Br)c(Br)c(Br)c(Br)c2Br)c(Br)c1Br |  | 5.56% [at 19 µM] (inactive)
CN(CCCC(=O)c1cccnc1)N=O | inactive | 
CCC(C)(C)C(=O)OC1=C(c2ccc(Cl)cc2Cl)C(=O)OC12CCCCC2 | inactive | 
NC(=O)c1ccc(N)nc1 | 0.611 µM (active) | 
CCCCCCCCCCCCCCCC[n+]1ccccc1 | 4.27 µM (active) [middle of 4 runs] | 
Nc1ccc(Cl)cc1C(=O)c1ccccc1 | inactive | 
Cc1cc(C(C)(C)c2cc(C)c(O)c(C)c2)cc(C)c1O | 26.4 µM (active) | 
N#Cc1ccc(O)cc1 | inactive | 
Oc1ccc2ccc3cccc4ccc1c2c34 | inactive | 
CCC(C)c1cc(C(C)(C)C)cc(-n2nc3ccccc3n2)c1O (stereo not given) | inactive | 
CCN | inactive | 
COP(=S)(OC)Oc1cc(Cl)c(Br)cc1Cl | 68.6 µM (active) | 
FC(F)(F)c1cccc(C2=CCN(CCc3ccc4ccccc4c3)CC2)c1 | inactive | 
CC(=[OH+])/C=C(/C)[O-].CC(=[OH+])/C=C(\C)[O-].CC(=[OH+])/C=C(\C)[O-].[Fe] | inactive | 
CCCCN(CCCC)C(=S)[S-].CCCCN(CCCC)C(=S)[S-].[Zn+2] | 13.7 µM (active) | 
